ALDH1A1 block: ALDH1A1 (human) enzyme inhibition. P00352. Purified ALDH1A1, NADH fluorescence, propionaldehyde substrate. Potency, µM (series often up to 75.3 µM), for the others: top-dose activity, negative = inhibition, usual class: inhibitors. 220,000 compounds, 7.3% hits. AID 1030; active = well fitted inhibition curve with a large enough effect, not every such curve was filed as active; inconclusive = small, poorly fitted or top-dose-only effect, or another doubt; inactive = no such curve, though single readings can be large or run the other way;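 note: potency is the fitted concentration of half-maximal effect; plate controls were no enzyme wells and a reference inhibitor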
IMPase Li inh: membrane-permeable IMPase blocker, potentiated with lithium; 210,000 compounds, 0.35% hits; Potency, µM (doses to about 59.4 µM), for the others: top-dose activity, negative = IMPase inhibition, most hits filed as inhibitors; CHO-M1 cells, IP1 TR-FRET (IP-One), carbachol + lithium;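 note: IP1 builds up when IMPase is blocked and the TR-FRET signal falls; potency is the fitted concentration of half-maximal effect; plate controls were basal vehicle for no effect and high inhibitor control for full effect; nearly all actives have a fitted effect of over 50% in size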
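CHO cells stably expressing M1 receptor (2000/well) were cultured 16–30 h, then exposed to compounds with a small lithium addition for 30 min at 37C. IP1 was measured by TR-FRET competition; AC50 from Hill fits.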
IMPase cell inh: membrane-permeable compound that blocks inositol monophosphatase; P97697; inhibition (IP1 accumulation), % at 46.1 µM; CHO-M1 cells, IP1 accumulation, HTRF TR-FRET ratio; AID 901; 120,000 tested, under 10 active; active = well fitted curve in the direction sought with a large enough effect in the signal ratio, not every such curve was filed as active; inconclusive = small, poorly fitted or top-dose-only effect, or a change in a side signal; inactive = no such curve, though single readings can be large or run the other way; the % refers to the signal ratio;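 note: cells stimulated with carbachol in lithium chloride buffer; plate controls were DMSO basal wells for no effect and reference inhibitor wells for full effect; higher means more IMPase inhibition seen as more IP1 and lower FRET ratio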
Target sequence (P97697 whole entry, looked up): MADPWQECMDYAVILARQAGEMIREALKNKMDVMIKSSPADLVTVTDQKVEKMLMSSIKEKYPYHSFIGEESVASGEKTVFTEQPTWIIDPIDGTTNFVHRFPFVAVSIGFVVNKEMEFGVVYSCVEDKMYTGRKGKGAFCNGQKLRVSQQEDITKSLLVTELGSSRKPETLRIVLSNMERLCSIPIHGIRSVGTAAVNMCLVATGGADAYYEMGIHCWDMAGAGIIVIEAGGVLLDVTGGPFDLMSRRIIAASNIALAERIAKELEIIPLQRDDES
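Measured: the HTRF emission ratio (665/620 nm) plus the 620 nm donor channel, each fitted to the Hill equation to give AC50. Cells were CHO-M1 given compounds up to 46 uM and a 30 min carbachol stimulation at 37C.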
NPSR antagonist: neuropeptide S receptor (human) antagonism, cAMP; Q6W5P4; CHO-NPSR cells, cAMP TR-FRET, antagonist mode; Potency, µM (titrated, usually from 38.3 µM), without a hit: at the highest dose activity change, negative = inhibition, actives largely listed as inhibitors; 220,000 compounds, 1% hits; AID 1461; note: potency is the fitted concentration of half-maximal effect; nearly all actives have a fitted effect of over 50% in size
HPGD block: inhibitors of human 15-hydroxyprostaglandin dehydrogenase (HPGD); P15428; purified HPGD, NADH fluorescence kinetic, PGE2 substrate; Potency, µM, for inactives: at the top dose activity change, negative = inhibition, hits mostly inhibitors; 150,000 compounds, 4.3% hits; active = well fitted inhibition curve with a large enough effect, not every such curve was filed as active; inconclusive = small, poorly fitted or top-dose-only effect, or another doubt; inactive = no such curve, though single readings can be large or run the other way; note: potency is the fitted concentration of half-maximal effect
Target sequence (P15428 whole entry, looked up): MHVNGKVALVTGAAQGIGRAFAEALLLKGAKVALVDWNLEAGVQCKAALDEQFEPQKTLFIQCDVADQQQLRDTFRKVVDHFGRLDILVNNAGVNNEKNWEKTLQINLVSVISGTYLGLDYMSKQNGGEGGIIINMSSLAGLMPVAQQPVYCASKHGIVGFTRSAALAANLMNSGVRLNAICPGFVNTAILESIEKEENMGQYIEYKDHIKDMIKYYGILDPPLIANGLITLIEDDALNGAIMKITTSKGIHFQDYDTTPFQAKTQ
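NADH formation kinetics: reaction with 30 uM PGE2 and 1 mM NAD+ (final), 20 nM enzyme, Tris-HCl pH 8 with Tween 20, after 15 min compound preincubation at room temperature. Fluorescence change, last versus first of five reads.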
PNC inhibitor: perinucleolar compartment assembly inhibition. PC3M PTB-GFP, PNC prevalence imaging, 16 h; hits give low values. 140,000 compounds, 3.1% hits. activity change (PNC), negative = inhibition, % at 10 µM;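 active = readout at or below -70, meaning at least 70% loss of cells showing the perinucleolar compartment, a nuclear body marking cancer cells; inconclusive = readout between -30 and a set limit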;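 note: plate controls were DMSO wells for no effect and camptothecin positive control wells for full effect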
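Compounds are pinned in duplicate onto adhered PC3M cells stably expressing GFP-tagged PTB and incubated 16 h at 37 C. Cells are then fixed, nuclei stained with Hoechst, and PNC-positive cells counted.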
* = called active by the depositor; ? = inconclusive; / = not tested or not shown; [ ] = another dose, or the depositor's remark. The list is not random: actives were taken first. Their share in the collection is about 11%. Unless noted, calls come from the whole dose curve; as a rule, active = well fitted curve in the direction sought with a large enough effect; inconclusive = small, poorly fitted or top-dose-only effect, or another doubt; inactive = no such curve, though single readings can be large; an effect the other way counts as inactive or inconclusive. Unless noted, % is set by controls: 0 for no effect and ±100 for the full control effect.

SMILES	ALDH1A1 block	IMPase Li inh	IMPase cell inh	NPSR antagonist	HPGD block	PNC inhibitor
COc1cccc(NC(=S)NCc2cccs2)c1	-9.4%	-3.9%	/	5.8%	17.8µM*	-7.3
O=C(Nc1cc(Cl)cc(Cl)c1)C(NCCO)c1ccccc1 (stereo not given)	?	-15.6%[38.3 µM]	2.2	2.8%[46.1 µM]	-8.5%	32.8
Cc1ccccc1C(=O)NC(=S)NCC1CCCO1 (stereo not given)	9.0%	14.2%[38.3 µM]	7.2	5.5%[46.1 µM]	-7.2%	-105.5*
CCC(CC)C(=O)Nc1cccc(C(=O)NCCc2ccc(S(N)(=O)=O)cc2)c1	5.2%	8.6%[38.3 µM]	-6.7	-12.4%[46.1 µM]	-7.1%	-101.1*
COc1ccc(NC(=O)Nc2ccc(C(=O)N3CCOCC3)cc2)cc1	0.3%	16.9%[38.3 µM]	7.5	7.2%[46.1 µM]	?	-27.5
CC1CCN(C(=O)Cn2cc(C#N)c3ccccc32)CC1	?	6.9%	3.8	-4.3%[46.1 µM]	2.0%	-6.2
COC(=O)C1C2C=CC(C3CC23)C1C(=O)OCC(=O)c1ccc(OC)cc1 (stereo not given)	6.31µM*	25.8%[38.3 µM]	-1.9	-6.8%[46.1 µM]	28.2µM*	16.0
CCOC(=O)N1CCN(C(=O)c2ccc(Oc3ccc([N+](=O)[O-])cc3)cc2)CC1	-3.7%	14.6%	/	-3.4%	/	/
CC(C)(C)NC(=S)N/N=C/c1c(Cl)cccc1Cl	7.3%	/	/	12.1%	/	/
COc1cccc(-n2c(CN3CCN(c4ccc(C)cc4)C(C)C3)nc3ccc([N+](=O)[O-])cc3c2=O)c1 (stereo not given)	25.1µM*	-2.0%	/	-3.8%	-5.4%	25.8
COc1ccc2[nH]c(=O)c(CNC3CCCCC3)cc2c1	?	14.2%[38.3 µM]	-0.8	-13.2%[46.1 µM]	?	21.5
Cc1ccc(NC(=O)CN(C)C(=O)Cn2cc(C(F)(F)F)ccc2=O)cc1	10.7%	/	-3.0	8.6%[46.1 µM]	/	-80.1*
O=C(CSc1nc2ccccc2o1)Nc1nc(-c2ccccc2)cs1	-2.7%	-3.5%	/	13.1%	-6.2%	60.6
O=C(N/N=C/c1ccc([N+](=O)[O-])cc1)c1ccc2nc[nH]c2c1	6.31µM*	-5.7%[38.3 µM]	-1.9	-4.4%[46.1 µM]	-10.2%	-88.4*
COc1ccccc1NS(=O)(=O)c1ccc(Cl)c(NC(=O)c2sc3cc(Cl)ccc3c2Cl)c1	3.8%	8.0%	/	11.3%	/	/
CSc1ccc(S(=O)(=O)NCc2ccc(Cl)cc2Cl)cc1	25.1µM*	2.9%[38.3 µM]	7.9	-12.4%[46.1 µM]	-7.4%	?
Cc1ccc(N=Cc2cc(Br)cc(Cl)c2O)cc1	12.6%	-23.6%	/	-37.8%	/	/
Cc1[nH]c2ccccc2c1C(=O)CN1C(=O)C(=O)N(C2CCCC2)C1=O	2.4%	1.8%	/	-10.8%	/	/
Cc1ccc(NC(=S)NCc2cccs2)cc1	-6.7%	21.6%[38.3 µM]	2.7	-17.3%[46.1 µM]	28.2µM*	11.5
CCOCCOC(=O)c1[nH]c2c(c1C)C(=O)CC(c1ccc(N(C)C)cc1)C2 (stereo not given)	12.6µM*	34.5%[38.3 µM]	11.5	-20.3%[46.1 µM]	-12.3%	-25.3
COc1ccccc1-c1nn2c(C(F)(F)F)nnc2s1	?	7.94µM*	-1.3	?	?	29.9
CC(c1ccccc1)n1cc(C(=O)NCCN2CCOCC2)nn1 (stereo not given)	-7.4%	-1.8%	1.5	-0.7%[46.1 µM]	-5.9%	-15.4
O=C(c1ccc(=O)n(Cc2ccccc2)n1)N1CCN(C/C=C/c2ccccc2)CC1	?	35.2%[38.3 µM]	6.2	-12.2%[46.1 µM]	-2.5%	-106.7*
CCOC(=O)c1c(NC(=O)Cc2cccs2)sc(C(=O)N2CCCCC2)c1C	2.51µM*	18.1%[38.3 µM]	5.2	?	7.08µM*	21.6
CCOC(=O)C1(Cc2ccc(OC)cc2)CCN(C(=O)c2sc(C)nc2C)CC1	?	11.6%	/	-15.9%	/	/
O=C(c1cccs1)N1CCc2ccccc2C1	1.5%	3.4%	/	-11.6%	/	/
CN(C)c1ccc(C2C=C(c3ccc(Cl)cc3OC(F)F)Nc3ncnn32)cc1 (stereo not given)	20µM*	6.8%	22.6	-11.6%[46.1 µM]	-9.5%	35.2
Cc1ccccc1OCC(=O)Nc1sc(C(=O)Nc2cccc(C)c2C)c(C)c1C#N	-4.5%	1µM*	?	3.98µM*	?	18.6

Assay outcomes from PubChem BioAssay.
